Reference: PubChem BioAssay AID1224921 (Broad Institute, 2016)
About 350 (25%) of roughly 1,400 compounds were called active. Not shown: some 2% with an inconclusive outcome. How the calls were made is not given here. These entries were drawn from the full list. Potency and affinity values are given separately.

Experiment: C. difficile growth inhibition, confirmation, 4-point retest (AID 1224921);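 further: plate controls were DMSO wells for no effect and levofloxacin 16 µg/mL wells for full effect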
Conditions: Clostridioides difficile clinical isolate growth, OD600, 24 h, stronger effect = lower value; at 30 µM unless noted

Max activity, inactive:
CO[C@H]1CN(C)C(=O)c2cc(NC(=O)NC(C)C)ccc2OC[C@@H](C)N(C)C[C@H]1C 4.11%, O=C(CN1CCOCC1)NCC[C@H]1CC[C@H](NC(=O)Cc2ccccn2)[C@@H](CO)O1 -9.14% [at 0.5 µM], CCCNC(=O)Nc1ccc2c(c1)C(=O)N(C)C[C@H](OC)[C@@H](C)CN(C)[C@H](C)CO2 -9.08% [at 8 µM], C[C@H](CO)N1C[C@H](C)[C@@H](CN(C)C)Oc2cc(C#CCC3CCCC3)ccc2S1(=O)=O 7% [at 7.5 µM], C[C@H]1CN([C@@H](C)CO)S(=O)(=O)c2ccc(C#CCC3CCCC3)cc2O[C@H]1CN(C)C 10.1% [at 8 µM], CC(=O)N(C)C[C@H]1Oc2cc(C#CC3CCCCC3)ccc2S(=O)(=O)N([C@H](C)CO)C[C@H]1C 12.6% [at 8 µM], C[C@@H]1CN([C@H](C)CO)S(=O)(=O)c2ccc(C#CC3CCCC3)cc2O[C@H]1CN(C)C 49.4%, O=C(Nc1cc(F)ccc1F)N[C@@H]1CC[C@H](CC(=O)N2CCc3ccccc3C2)O[C@H]1CO 38.5%, O=C(N[C@H]1C=C[C@H](CC(=O)N2CCOCC2)O[C@H]1CO)c1cccc(F)c1 -11.2% [at 1.95 µM], CO[C@@H]1CN(C)C(=O)c2ccc(NC(=O)c3ccc(F)cc3)cc2OC[C@@H](C)N(C(=O)CN(C)C)C[C@@H]1C -12.8% [at 1.95 µM], C[C@H]1CN([C@@H](C)CO)S(=O)(=O)c2ccc(C3=CCCCC3)cc2O[C@@H]1CN(C)Cc1ccncc1 42.8%, CO[C@H]1CN(C)C(=O)c2ccc(NC(=O)c3nc4ccccc4s3)cc2OC[C@@H](C)N(Cc2cccnc2)C[C@@H]1C 23.4%, COCCNC(=O)C[C@@H]1C[C@@H]2c3cc(NC(=O)Nc4ccc(C(F)(F)F)cc4)ccc3O[C@@H]2[C@H](CO)O1 9.41%, O=C(C[C@H]1C[C@H]2c3cc(NC(=O)Nc4ccc(C(F)(F)F)cc4)ccc3O[C@H]2[C@H](CO)O1)NCC1CC1 -13.1% [at 1.95 µM], COCCNC(=O)C[C@H]1C[C@H]2c3cc(NC(=O)Nc4ccc(C(F)(F)F)cc4)ccc3O[C@H]2[C@@H](CO)O1 -9.02%, O=C(C[C@H]1C[C@H]2c3cc(NC(=O)Nc4ccc(C(F)(F)F)cc4)ccc3O[C@H]2[C@@H](CO)O1)NCC1CC1 -16.4% [at 0.5 µM], O=C(C[C@H]1C[C@@H]2c3cc(NC(=O)Nc4ccc(C(F)(F)F)cc4)ccc3O[C@@H]2[C@@H](CO)O1)NCC1CC1 14.9%, COCCNC(=O)C[C@H]1C[C@H]2c3cc(NC(=O)Nc4ccc(C(F)(F)F)cc4)ccc3O[C@H]2[C@H](CO)O1 -7.9% [at 1.95 µM], CC(C)(C)[S@](=O)N1Cc2cc(C(=O)NCc3ccc4c(c3)OCO4)nc(-c3cccc(-c4cccnc4)c3)c2[C@@H]1CCO 32.4% [at 35 µM], O=C(C[C@@H]1C=C[C@@H](NC(=O)CCN2CCCCC2)[C@H](CO)O1)Nc1ccc(-c2ccccc2)cc1 21.5%, CC(C)c1cn(CC[C@@H]2CC[C@H](NS(=O)(=O)c3ccc(F)cc3)[C@H](CO)O2)nn1 -12.5%, N#C[C@@H]1[C@H](c2ccccc2)[C@H](CO)N1S(=O)(=O)c1ccc(-c2ccccc2)cc1 15.3%, C[C@@H]1CN([C@@H](C)CO)C(=O)c2cc(C3=CCCCC3)cnc2O[C@@H]1CN(C)C(=O)c1cccc(F)c1 24.7%, C[C@H](NC(=O)C[C@@H]1C[C@@H]2c3cc(NC(=O)CC4CC4)ccc3O[C@@H]2[C@H](CO)O1)c1ccccc1 8.12% [at 35 µM], O=C(C[C@H]1C[C@H]2c3cc(NC(=O)Nc4ccc(C(F)(F)F)cc4)ccc3O[C@H]2[C@@H](CO)O1)NCc1ccc(Cl)cc1 -6.14% [at 7.5 µM], CO[C@@H]1CN(C)C(=O)c2cc(NC(=O)Nc3c(C)noc3C)ccc2OC[C@@H](C)N(C(=O)Nc2cccc(Cl)c2)C[C@H]1C 14.7%, C[C@H](CO)N1C[C@H](C)[C@@H](CN(C)C(=O)NC2CCCCC2)Oc2c(NC(=O)Nc3ccc(F)cc3)cccc2C1=O 20.1%, CC(C)NC(=O)N(C)C[C@H]1Oc2c(NC(=O)Nc3ccc(C(F)(F)F)cc3)cccc2C(=O)N([C@@H](C)CO)C[C@H]1C 34.2% [at 8 µM], C[C@@H]1CN([C@H](C)CO)C(=O)c2cccc(NC(=O)Nc3ccc(C(F)(F)F)cc3)c2O[C@H]1CN(C)C(=O)NC1CCCCC1 34.6%, C[C@H](CO)N1C[C@H](C)[C@@H](CN(C)C(=O)NC2CCCCC2)Oc2c(NC(=O)Nc3ccc(C(F)(F)F)cc3)cccc2C1=O 28.8%, Cc1ccc(-c2cnc3c(c2)C(=O)N([C@@H](C)CO)C[C@@H](C)[C@@H](CN(C)C(=O)c2cccc(F)c2)O3)cc1 28.4%, CC(C)[C@H](C)NC(=O)N(C)C[C@@H]1OCc2ccccc2-c2ccccc2C(=O)N([C@@H](C)CO)C[C@H]1C -10.9% [at 1.95 µM], CO[C@H]1CN(C)C(=O)c2ccc(NS(=O)(=O)c3ccc(C)cc3)cc2OC[C@@H](C)N(C(=O)NC(C)C)C[C@H]1C 6.95%, C[C@@H]1CN([C@H](C)CO)S(=O)(=O)c2ccc(C#CCC3CCCC3)cc2O[C@@H]1CN(C)C(=O)CC1CC1 36.7%, Cc1noc(C)c1NC(=O)N[C@@H]1CC[C@H](CC(=O)Nc2ccc(-c3ccccc3)cc2)O[C@@H]1CO 42%, CCN1C[C@@H](C)[C@H](OC)CN(C)C(=O)c2cc(NC(=O)NC(C)C)ccc2OC[C@H]1C 16.9%, CC(C)CC#Cc1ccc2c(c1)O[C@H](CN(C)Cc1cccnc1)[C@H](C)CN([C@@H](C)CO)S2(=O)=O 26.5%, N#C[C@H]1[C@H](c2ccc(C#Cc3ccccc3F)cc2)[C@@H](CO)N1C(=O)C1CCCCC1 15.2% [at 1.95 µM], CCC(=O)Nc1ccc2c(c1)OC[C@@H](C)N(Cc1ccccc1)C[C@H](C)[C@@H](OC)CN(C)C2=O 21.5%, COc1ccc(CN(C)C[C@@H]2OCCCC[C@H](C)Oc3ccc(NC(=O)Nc4ccc(C(F)(F)F)cc4)cc3C(=O)N([C@@H](C)CO)C[C@H]2C)cc1 21.3% [at 8 µM], COc1ccc(CN(C)C[C@H]2OCCCC[C@H](C)Oc3ccc(NC(=O)Nc4ccc(C(F)(F)F)cc4)cc3C(=O)N([C@H](C)CO)C[C@@H]2C)cc1 35.8%, COc1ccc(CN(C)C[C@H]2OCCCC[C@@H](C)Oc3ccc(NC(=O)Nc4ccc(C(F)(F)F)cc4)cc3C(=O)N([C@@H](C)CO)C[C@H]2C)cc1 38.8% [at 1.95 µM], COc1ccc(CN(C)C[C@@H]2OCCCC[C@@H](C)Oc3ccc(NC(=O)Nc4ccc(C(F)(F)F)cc4)cc3C(=O)N([C@H](C)CO)C[C@H]2C)cc1 35.6% [at 8 µM], COc1ccc(CN(C)C[C@@H]2OCCCC[C@H](C)Oc3ccc(NC(=O)Nc4ccc(F)cc4)cc3C(=O)N([C@@H](C)CO)C[C@H]2C)cc1 23.6%, COc1ccc(CN(C)C[C@H]2OCCCC[C@H](C)Oc3ccc(NC(=O)Nc4ccc(C(F)(F)F)cc4)cc3C(=O)N([C@H](C)CO)C[C@H]2C)cc1 38.6% [at 1.95 µM], COc1cccc(C#Cc2ccc([C@H]3[C@@H](CO)N(C(=O)C4CC4)[C@H]3C#N)cc2)c1 19.6%, CO[C@@H]1CN(C)C(=O)c2cc(NC(=O)c3ccccc3)ccc2OC[C@H](C)N(C)C[C@H]1C 6.89% [at 8 µM], CO[C@@H]1CN(C)C(=O)c2cc(NS(=O)(=O)c3cn(C)cn3)ccc2OC[C@@H](C)N(Cc2cccc(Cl)c2)C[C@H]1C 31.5%, C[C@H](CO)N1C[C@H](C)[C@@H](CN(C)C(=O)NC2CCCCC2)Oc2c(NC(=O)Nc3cccc4ccccc34)cccc2C1=O 61.2%, C[C@@H]1CCCCO[C@@H](CN(C)Cc2ccc3c(c2)OCO3)[C@H](C)CN([C@H](C)CO)C(=O)c2cc(NC(=O)Nc3ccc(F)cc3)ccc2O1 18%, CCCN1C[C@@H](C)[C@H](OC)CN(C)C(=O)c2cc(NC(=O)Nc3cccc(OC)c3)ccc2OC[C@H]1C -7.34% [at 1.95 µM], CCCN1C[C@@H](C)[C@H](OC)CN(C)C(=O)c2ccc(NC(=O)Nc3c(C)noc3C)cc2OC[C@@H]1C 21.5%, CCCN1C[C@@H](C)[C@H](OC)CN(C)C(=O)c2ccc(NC(=O)CC)cc2OC[C@@H]1C 3.36%, COc1ccc(NC(=O)Nc2ccc3c(c2)[C@@H]2C[C@@H](CC(=O)NCc4ccccc4F)O[C@H](CO)[C@@H]2O3)cc1 -14.3%, C[C@@H]1CN([C@@H](C)CO)C(=O)c2cccc(NS(=O)(=O)c3ccc(Cl)cc3)c2O[C@@H]1CN(C)Cc1ccc(C(F)(F)F)cc1 20.4% [at 1.95 µM], COc1ccc(CN(C)C[C@H]2OCCCC[C@@H](C)Oc3ccc(NC(=O)Nc4ccc5c(c4)OCO5)cc3C(=O)N([C@H](C)CO)C[C@H]2C)cc1 17.6%, COc1ccc(CN(C)C[C@H]2OCCCC[C@H](C)Oc3ccc(NC(=O)Nc4ccc5c(c4)OCO5)cc3C(=O)N([C@H](C)CO)C[C@H]2C)cc1 21.6%, C[C@@H]1CCCCO[C@@H](CN(C)Cc2ccc3c(c2)OCO3)[C@H](C)CN([C@@H](C)CO)C(=O)c2cc(NC(=O)Nc3ccc4c(c3)OCO4)ccc2O1 14.9%, Cc1ccc(S(=O)(=O)Nc2ccc3c(c2)C(=O)N([C@@H](C)CO)C[C@H](C)[C@@H](CN(C)Cc2ccc(Cl)c(Cl)c2)OCCCC[C@@H](C)O3)cc1 8.85%, CCCN(C)C[C@H]1OCCCC[C@H](C)Oc2ccc(NS(=O)(=O)c3c(C)noc3C)cc2C(=O)N([C@@H](C)CO)C[C@@H]1C 19% [at 8 µM], Cc1ccc(S(=O)(=O)Nc2ccc3c(c2)C(=O)N([C@H](C)CO)C[C@@H](C)[C@H](CN(C)Cc2ccc(Cl)c(Cl)c2)OCCCC[C@H](C)O3)cc1 39% [at 1.95 µM], C[C@@H]1CN([C@@H](C)CO)C(=O)c2cc(NC(=O)Nc3ccc(F)cc3)ccc2O[C@@H](C)CCCCO[C@H]1CN(C)Cc1ccc2c(c1)OCO2 20.9%, C[C@H](CO)N1C[C@H](C)[C@@H](CN(C)Cc2ccc3c(c2)OCO3)OCCCC[C@H](C)Oc2ccc(NC(=O)Nc3ccc4c(c3)OCO4)cc2C1=O 12.4%
